# A selection: hits, their analogues and other compounds. The true share with any hit is near 9.6%.
# HCT116 PTEN-null = suppresses growth of cells with PTEN deletion; AID 827; HCT116 PTEN-null viability, CellTiter-Glo, 60 h; stronger effect = lower value; viability, % at 10 µM; 1.2% of 140,000 active;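 active = viability at or below a set limit, 4 SD under the median of all tested compounds, cut at about 3.7% in these data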;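 note: PTEN knockout HCT116 line with beta catenin targeted HCT116 as companion control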
# Lmaj promast = inhibitors of Leishmania major promastigote growth; Leishmania major promastigotes, resazurin fluorescence viability; inhibition, % at 10 µM; 9% of 200,000 active; AID 1063; in the data active = inhibition above about 50%;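 note: promastigotes grown with compound for 44 hours at 28 °C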
# bCat KO growth = beta-catenin-lacking colon tumor cell growth suppression | 1.5% of 140,000 active | HCT116 beta-catenin knockout viability, CellTiter-Glo, 60 h; stronger effect = lower value | viability, % at 10 µM;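 active = viability at or under a set limit, the compound median less 4 SD, cut at about 6% in these data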
# Insulin prom inh = TRM-6 insulin promoter activity inhibition | 0.9% of 130,000 active | inhibition, % at 2 µM | TRM-6 cells (human fetal islet line), insulin promoter-eGFP reporter, imaging; reporter expression induced with tamoxifen;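 active = inhibition above the mean plus 3 SD, with well images judged a real hit on visual review, cut at about 60% in these data, passing the limit was not always enough; inconclusive = inhibition over the cutoff but images rejected on review; inactive = inhibition not above the cutoff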
# Ins promoter up = MIN6 insulin promoter up-regulation | MIN6 insulin promoter-GFP reporter, high-content imaging; stronger effect = higher value | z-score at 5 µM | 0.3% of 190,000 active | AID 1625;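 active = z-score above 3 at 5 µM with at least 500 cells counted in the well; inconclusive = wells under 500 cells, flagged as cytotoxic or low count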
# Autophagy mod = modulators of autophagy; MEF GFP-LC3 puncta imaging; test concentration mostly 10 µM; calls only at 10 µM (by protocol); 0.98% of 190,000 active;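 active = percentage of spot-positive cells more than 3 SD above its plate mean, without a fluorescence outlier flag or 80% toxicity; inconclusive = no clear call, values can overlap the other calls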
# Numbers stand for hits; – = inactive; ? = inconclusive; · = no result shown; + = active, no number.
SMILES,HCT116 PTEN-null,Lmaj promast,bCat KO growth,Insulin prom inh,Ins promoter up,Autophagy mod
O=C1c2cccc3cccc(c23)C(=O)N1CCN1CCN(C(=S)Nc2ccccc2)CC1,–,95,–,–,–,–
Cn1cccc1C1NC(=O)c2c(sc3c2CCC(C(C)(C)C)C3)N1 (centres undefined),–,–,–,–,–,–
CCn1c(CCNC(=O)c2ccc(OC)cc2)nnc1SCc1ccc(Cl)c(Cl)c1,–,93,–,–,–,–
c1ccc(NCc2nc3ccccc3n2CCOc2ccccc2)cc1,–,–,–,–,–,–
CCc1ccc2c(CC(=O)Nc3nnc(C4CC4)s3)coc2c1,–,–,–,–,–,–
O=C(Cc1n[nH]c(=O)[nH]c1=O)N/N=C/c1ccccc1,–,–,–,–,–,–
CC1CCc2nc3ccc(S(=O)(=O)N4CCC(C(=O)NC5CCCC5)CC4)cc3c(C(=O)O)c2C1 (centres undefined),–,–,–,·,–,·
COc1ccc(F)cc1S(=O)(=O)NC1CCCCCC1,–,–,–,–,–,–
CCO[C@H]1OC(C(=O)N2CCN(Cc3ccc4c(c3)OCO4)CC2)=C[C@@H](c2csc3ccccc23)[C@@H]1CCCO,·,73.8,·,·,–,–
O=C(N/N=C/c1ccncc1)c1ccc(-n2cccc2)cc1,–,–,–,–,–,–
CC(=O)Nc1ccccc1NC(=O)c1cc(C)ccc1C,·,–,·,·,–,–
COC(=O)C1CCN(CCCOc2ccc(CN3CCN(c4ccc([N+](=O)[O-])cc4)CC3)cc2)CC1,·,95,·,·,–,–
Cc1ccc(S(=O)(=O)Nc2cc(C(=O)NCCN(C)C)ccc2N2CCCCC2)cc1,–,87,–,·,–,–
CCOC(=O)c1nc2cc3n(c(CC(C)C)c-2c1C)CC(C)=C3C,–,64,–,–,·,–
CC(C)CN1C(=S)SC(C)(C)C1n1oc(=O)n(-c2ccc(Cl)cc2)c1=O (centres undefined),0.8,–,2.3,–,·,–
CC(C)NC(=O)Cn1c(SCC(=O)N2c3ccccc3CC2C)nc2ccccc21 (centres undefined),–,–,–,·,–,–
COc1ccccc1C(=O)O/N=C(\N)c1ccccc1Cl,–,91.5,–,–,–,–
CNC(=S)NCc1ccc2[nH]c(C)cc2c1,·,–,·,–,–,–
CCc1nnc(NC(=O)c2ccc(S(=O)(=O)N3CCOCC3)cc2)s1,–,–,–,·,–,–
Cc1ccc(S(=O)(=O)N(C)c2ccc(OC(=O)c3ccc(=O)[nH]c3)cc2)cc1,·,–,·,·,–,–
Nn1cnnc1N/N=C/c1ccc(Cl)c([N+](=O)[O-])c1,·,53.9,·,–,–,–
Cc1nc(N2CCc3ccccc3C2)[nH]c(=O)c1Cc1ccccc1,·,–,·,·,–,–
CCN(CCCNC(=O)COc1cc(=O)n(CC)c2ccccc12)c1ccccc1,–,53,–,–,–,–
O=c1[nH]c(-c2ccc(F)cc2)nc2c1sc(=S)n2-c1ccccc1,–,–,–,·,–,–
Cc1[nH][nH]c(=O)c1N=Nc1ccccc1Cl,·,·,·,·,–,·
SMILES,HCT116 PTEN-null,Lmaj promast,bCat KO growth,Insulin prom inh,Ins promoter up,Autophagy mod
OC1CCCN(Cc2ccc3c(c2)Cc2ccccc2-3)C1 (centres undefined),–,72.8,–,–,–,–
COc1cccc(NC(=O)C2CCN(S(=O)(=O)c3ccc4c(c3)OCCO4)CC2)c1,–,–,–,–,–,–
CCCCN1C[C@H](O)[C@@H](O)[C@H](O)[C@H]1CO,1.2,–,1.0,–,·,–
CCc1ccc(Nc2ncnc3nc[nH]c23)cc1,·,·,·,·,–,·
CC1CCN(c2nc(-c3ccccc3)c(C#N)c(=O)[nH]2)CC1,–,–,–,–,–,–
O=C(CN(C(=O)CCC(=O)Nc1nccs1)c1ccccc1F)NCC1CCCO1 (centres undefined),–,–,–,–,–,–
COC(=O)c1nc(N)sc1-c1ccc(Cl)cc1,·,–,·,–,–,–
Cc1ccc(NC(=O)Nc2ccccc2C#N)c(Cl)c1,–,66.5,–,–,–,–
Cc1cccc(-c2ncc(CN3CCCC(CO)(Cc4ccccc4C)C3)cn2)c1 (centres undefined),·,–,·,·,3.13,–
Cc1ccc(N(C(=O)c2snc(C(N)=O)c2N)C(C(=O)NCCC(C)C)c2ccco2)cc1 (centres undefined),·,65,·,–,–,–
CCN(CC)C(=O)C1CCN(Cc2ccc(Br)cc2)CC1,–,92.0,–,·,–,–
CCOc1ccc(OCc2cccc(C(=O)Nc3ccc(CN4CCCCC4)cc3)c2)cc1,1.9,96.2,1.5,–,–,–
NC(=O)C[n+]1cccc2ccccc21,–,–,–,–,–,–
COc1cccc(C(=O)Nc2cccc(-c3nnc(-c4ccco4)o3)c2)c1,–,–,5.0,–,–,–
CCOC(=O)c1cc(-c2ccccc2)n(CC(=O)Nc2cc(OC)cc(OC)c2)c1C,–,96,–,–,–,–
CC(=O)Nc1ccccc1N(CC(O)Cn1c2ccccc2c2ccccc21)S(=O)(=O)c1ccc(C)cc1 (centres undefined),–,64,–,–,–,–
